Compound activity (PubChem)
miR-122 inh: miR-122 suppressors via Renilla sensor increase, primary screen, cell-based, Huh7 psiCHECK-miR122, Renilla luciferase, single point | activation, % at 12.5 µM | hit rate 0.14% among 340,000 | 48 h;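 active = mean activation of 30% or more, with every replicate also reaching 30%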;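 note: 0% = median of neutral control wells and 100% = median of positive control wells; higher luciferase signal means stronger suppression of miR-122 activity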
Numbers without * were called inactive. Many of the other results were omitted from the sample, so hits are more common in it than they were.

SMILES	miR-122 inh
C[C@H](CO)N1C[C@H](C)[C@H](CN(C)Cc2ccc(C(=O)Nc3ccccc3N)cc2)Oc2ccc(N(C)C)cc2CC1=O	-355
C[C@H]1CN([C@@H](C)CO)S(=O)(=O)c2ccc(Br)cc2O[C@H]1CN(C)C(=O)c1ccccc1F	1
C[C@@H]1CCCCO[C@H](CN(C)CC2CCCCC2)[C@H](C)CN([C@@H](C)CO)C(=O)c2cc(NC(=O)Nc3ccc(C(F)(F)F)cc3)ccc2O1	32*
COc1ccc(OC)c(S(=O)(=O)N2CCNCC2)c1	-172
C[C@@H]1CN([C@H](C)CO)C(=O)c2cc(-c3cncnc3)cnc2O[C@@H]1CN(C)Cc1ccncc1	3
CCC(=O)N1C[C@@H](C)[C@@H](OC)CN(C)C(=O)c2ccc(NS(C)(=O)=O)cc2OC[C@@H]1C	2
CCC(=O)N(C)C[C@H]1Oc2ncc(C#Cc3cccnc3)cc2C(=O)N([C@@H](C)CO)C[C@H]1C	-3
Cc1cccc(-c2nn(-c3ccccc3)cc2C(=O)Nc2cccc(S(=O)(=O)NC3=NCCC3)c2)c1	-152
COc1ccc(C#Cc2ccc3c(c2)O[C@H](CN(C)C(=O)NC2CCCCC2)[C@@H](C)CN([C@H](C)CO)S3(=O)=O)cc1	-27
CN(C)c1ccc(C(=O)c2ccc(N(C)C)c3ccccc23)cc1	-92
CC(C)Oc1ccc(CNCCC2(C(C)C)CCOC(C)(C)C2)cc1 (stereo not drawn)	71*
CCC(=O)N(C)C[C@@H]1Oc2cc(C#C[C@@H](C)O)ccc2S(=O)(=O)N([C@H](C)CO)C[C@H]1C	-5
C[C@H](CO)N1C[C@H](C)[C@@H](CN(C)C(=O)Nc2cccc(F)c2)Oc2cc(/C=C/c3ccccc3)ccc2S1(=O)=O	-16
Cc1ccc(-c2ccc3c(c2)O[C@@H](CN(C)Cc2cccc(C(=O)O)c2)[C@H](C)CN([C@@H](C)CO)S3(=O)=O)cc1	2
CCN(C)C[C@@H]1Oc2cc(C#CCC3CCCC3)ccc2S(=O)(=O)N([C@@H](C)CO)C[C@H]1C	-2
C/C=C/c1cnc2c(c1)C(=O)N([C@H](C)CO)C[C@H](C)[C@@H](CN(C)C(=O)Cc1cccnc1)O2	4
C[C@@H]1CN([C@H](C)CO)C(=O)c2cc(C#CC3(O)CCCC3)cnc2O[C@@H]1CN(C)C(=O)C1CCCCC1	-2
COc1ccc(CN(C)C[C@H]2OCCCC[C@H](C)Oc3ccc(NC(=O)Nc4ccc(C(F)(F)F)cc4)cc3C(=O)N([C@@H](C)CO)C[C@@H]2C)cc1	31*
CCOc1cc(C)c(S(=O)(=O)Nc2ccc(Cl)cn2)cc1C	-124
C[C@H](CO)N1C[C@H](C)[C@@H](CN(C)C(=O)C2CCOCC2)Oc2cc(-c3ccc(F)cc3)ccc2S1(=O)=O	-7
C[C@H]1CCCCO[C@@H](CN(C)CC2CCCCC2)[C@@H](C)CN([C@@H](C)CO)C(=O)c2cc(NC(=O)Nc3cccc4ccccc34)ccc2O1	33*
CO[C@@H]1CN(C)C(=O)c2ccc(NC(=O)NC(C)C)cc2OC[C@@H](C)NC[C@@H]1C	-1
NC(=O)c1cn(-c2ccccc2)nc1-c1cc2ccccc2oc1=O	77*
CC1CCN(C(=S)c2ccc(O)cc2)CC1	-248
COc1cccc(-c2cnc3c(c2)C(=O)N([C@@H](C)CO)C[C@@H](C)[C@H](CN(C)C(=O)CC2CC2)O3)c1	5
SMILES	miR-122 inh
CO[C@@H]1CN(C)C(=O)c2ccc(NC(=O)Nc3ccccc3)cc2OC[C@H](C)N(C(C)=O)C[C@H]1C	-2
Cc1ccc(S(=O)(=O)Nc2cccc3cccnc23)c([N+](=O)[O-])c1	-100
C[C@H](CO)N1C[C@H](C)[C@@H](CN(C)Cc2cncnc2)Oc2ncc(C#C[C@@H](C)O)cc2C1=O	-3
C[C@@H]1CN([C@H](C)CO)C(=O)c2cc(-c3cccc(C(=O)N(C)C)c3)cnc2O[C@@H]1CN(C)S(=O)(=O)c1ccc(F)cc1	6
CCC(=O)N1[C@H](CN(C)C(C)=O)[C@H](c2ccc(-c3cccnc3)cc2)[C@@H]1CO	43*
CN1C(=O)c2cc(NC(=O)Nc3ccccc3F)ccc2OC[C@@H]2O[C@@H](CC(=O)NCc3ccc(-c4ccccc4)cc3)CC[C@H]21	48*
CCc1cccc(NC(=O)CCNS(=O)(=O)c2cc(Br)cnc2N)c1	-92
C[C@@H]1CN([C@@H](C)CO)S(=O)(=O)c2ccc(C#Cc3ccccc3)cc2O[C@@H]1CN(C)C(=O)Nc1ccc2c(c1)OCO2	-1
C[C@H](O)C#Cc1ccc2c(c1)O[C@H](CN(C)C)[C@@H](C)CN([C@@H](C)CO)S2(=O)=O	-5
C[C@@H]1CN([C@H](C)CO)C(=O)c2cc(C#CC3CC3)cnc2O[C@@H]1CN(C)Cc1ccncc1	12
CCN(C[C@H]1[C@H](c2ccccc2)[C@@H](CO)N1C(=O)C1CC1)C(=O)NC1CCCC1	36*
C[C@@H]1CN([C@@H](C)CO)S(=O)(=O)c2ccc(-c3ccncc3)cc2O[C@H]1CN(C)Cc1ccccc1	-24
COCC#Cc1ccc2c(c1)O[C@@H](CN(C)C(=O)COC)[C@@H](C)CN([C@H](C)CO)S2(=O)=O	1
CC(=O)N1CCSc2ccc(S(=O)(=O)NCCc3ccc(Cl)cc3)cc21	-94
